USP30 inh – inhibitors of human USP30 deubiquitinase; AID 1645860; purified USP30, Ub-rhodamine cleavage fluorescence; inhibition, % at 25 µM; hit rate 5.3% among 47,000; Q70CQ3
Target sequence (Q70CQ3 whole entry, looked up): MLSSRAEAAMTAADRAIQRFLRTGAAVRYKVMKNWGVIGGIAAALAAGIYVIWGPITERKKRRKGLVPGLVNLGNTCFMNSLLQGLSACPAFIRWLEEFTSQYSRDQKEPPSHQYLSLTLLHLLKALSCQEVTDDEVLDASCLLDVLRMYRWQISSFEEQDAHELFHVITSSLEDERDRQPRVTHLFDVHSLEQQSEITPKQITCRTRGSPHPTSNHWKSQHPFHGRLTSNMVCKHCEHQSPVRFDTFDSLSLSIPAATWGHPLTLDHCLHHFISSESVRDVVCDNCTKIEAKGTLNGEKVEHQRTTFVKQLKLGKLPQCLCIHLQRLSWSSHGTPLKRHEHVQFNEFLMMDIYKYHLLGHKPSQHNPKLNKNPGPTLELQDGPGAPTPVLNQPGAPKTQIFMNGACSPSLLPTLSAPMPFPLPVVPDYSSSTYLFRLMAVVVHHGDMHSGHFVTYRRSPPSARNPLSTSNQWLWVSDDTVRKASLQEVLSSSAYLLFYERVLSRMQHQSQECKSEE
USP10 inh – inhibitors of human USP10 deubiquitinase | Q14694 | purified USP10, Ub-rhodamine fluorescence, 60 min | inhibition, % at 20 µM | hit rate 1.1% among 47,000 | AID 1645856
USP8 inh – human USP8 deubiquitinase inhibition; P40818; purified USP8, Ub-rhodamine cleavage fluorescence, 30 min; inhibition, % at 20 µM; hit rate 4.2% among 47,000; AID 1645853
USP17 inh – inhibitors of human USP17 deubiquitinase. A8MUK1. purified USP17, Ub-rhodamine cleavage fluorescence, 3 h. inhibition, % at 50 µM. hit rate 6.5% among 47,000
USP28 inh – human USP28 deubiquitinase inhibition; purified USP28, Ub-rhodamine cleavage fluorescence, 30 min; inhibition, % at 25 µM; hit rate 3% among 47,000; AID 1645857
An asterisk follows results filed as active. The list is not random: actives were taken first. Their share in the collection is about 13%. No stated cut-off is given here; in the data, active means inhibition above about 30%; inactive means the rest.

CC(=O)Nc1ccc(S(=O)(=O)NCc2ccc(C(=O)NCCN3CCCCCC3)cc2)cc1 was read as USP30 inh -123, USP10 inh -6, USP8 inh -10, USP17 inh 35* and USP28 inh -6.
Screening CC(CCC(=O)O)[C@H]1CCC2C3CC[C@@H]4C[C@H](O)CC[C@]4(C)C3C[C@H](O)[C@@]21C (stereo partly specified) returned USP30 inh 25, USP10 inh 5, USP8 inh 4, USP17 inh 2 and USP28 inh 3.
`COCCN1CCc2cc(C(=O)N3CCCC3)c(NC(C)C)nc2CC1` gave USP30 inh -197, USP10 inh -12, USP8 inh -67, USP17 inh -113 and USP28 inh -90.
For Cc1ccc(Cn2c(=O)c3ccccc3n3c(CCC(=O)NCC4CCCO4)nnc23)cc1 (stereo unspecified) the results were USP30 inh 39*, USP10 inh 3, USP8 inh 19 and USP28 inh 15.
For O=C(Nc1cccc(-c2nc3ncccc3o2)c1)c1cccc(-c2cc3ccccc3oc2=O)c1 the results were USP30 inh 67*, USP10 inh 4, USP8 inh 6, USP17 inh 68* and USP28 inh 69*.
Screening CCS(=O)(=O)N1Cc2ccccc2CC1C(=O)Nc1nc(-c2ccccc2)c(C)s1 (stereo unspecified) returned USP30 inh -71, USP10 inh 0, USP8 inh 46*, USP17 inh -7 and USP28 inh -7.
For O=C(CCC1CCCCC1)N1CCN(c2ncnc3c2nnn3Cc2ccccc2)CC1 the results were USP30 inh 32*, USP10 inh 8, USP8 inh 14, USP17 inh 12 and USP28 inh 14.
O=C(c1ccncc1)N1CC2(CCN(Cc3ccccc3Cl)CC2)C1 was read as USP30 inh 14, USP10 inh 3, USP8 inh -89, USP17 inh -11 and USP28 inh 5.
`CCOC(=O)c1ccc(NC(=O)Cc2sc(Nc3ccc(O)cc3)nc2O)cc1` gave USP30 inh -13, USP10 inh 4, USP8 inh 0, USP17 inh 24 and USP28 inh -3.
Cc1nc2c(nnn2C[C@H]2CCCN2C(=O)c2ccccc2F)c(=O)[nH]1 was read as USP30 inh 0, USP10 inh 0, USP8 inh 9, USP17 inh 3 and USP28 inh 0.
CC(C)(C)Nc1c(C2CCN(C(=O)C3CC3)CC2)nc2ccc(F)cn12 was read as USP30 inh -4, USP10 inh -1, USP8 inh -6, USP17 inh -2 and USP28 inh -6.
Screening C[C@]12C(=O)N(c3ccccc3C(=O)NC3CCCCC3)C(=O)N1CCc1c2[nH]c2ccccc12 returned USP30 inh 32*, USP10 inh 0, USP8 inh -1, USP17 inh 45* and USP28 inh 6.
`O=C(Nc1cccc(Cl)c1)c1[nH]nc2c1COc1ccccc1-2` gave USP30 inh -72, USP10 inh 26, USP8 inh 75*, USP17 inh 29 and USP28 inh -48.
COc1ccccc1-n1nnc(C(=O)Nc2ccc(Oc3ccccc3)cc2)c1C was read as USP30 inh 14, USP10 inh 6, USP8 inh 8, USP17 inh 6 and USP28 inh 52*.
Screening CC1CCN(c2ccc(N3CCC(C(=O)NC4CCCCC4)CC3)nn2)CC1 returned USP30 inh -26, USP10 inh -5, USP8 inh -24, USP17 inh -8 and USP28 inh -6.
Screening Cc1ccc(CCNC(=O)C2CCCN(c3ncnc4onc(C)c34)C2)cc1 (stereo unspecified) returned USP30 inh 36*, USP10 inh 0, USP8 inh 18, USP17 inh -6 and USP28 inh 5.
`O=C(COC(=O)c1nn(-c2ccccc2)c(=O)c2ccccc12)c1ccc2c(c1)OCCO2` gave USP30 inh -12, USP10 inh -8, USP8 inh -17, USP17 inh -6 and USP28 inh -11.
Screening CCOc1ccc(-n2nnnc2SCC(=O)c2ccc(Br)cc2)cc1 returned USP30 inh 12, USP10 inh 3, USP8 inh 13, USP17 inh 12 and USP28 inh 13.
`CS(=O)(=O)c1ccc(N2CCCN(C(=O)C3CC3)CC2)cc1` gave USP30 inh 2, USP10 inh 0, USP8 inh 17, USP17 inh 15 and USP28 inh 10.
Screening O=C(Cn1cccc1-c1nnc(C2CC2)o1)Nc1cccc(F)c1 returned USP30 inh -8, USP10 inh -1, USP8 inh 0, USP17 inh 32* and USP28 inh -1.
For Cc1ccc(Sc2c(C(F)(F)F)[nH]n(-c3ccccc3)c2=O)cc1 the results were USP30 inh 28, USP10 inh 20, USP8 inh -45, USP17 inh 33* and USP28 inh 7.
`CC(C)(C)n1ncc2c(=O)n(CC(=O)NC3CCCC3)cnc21` gave USP30 inh -47, USP10 inh -9, USP8 inh -10, USP17 inh -12 and USP28 inh -13.
`COc1cccc(OCCCn2c(CN(C)C(=O)c3ccco3)nc3ccccc32)c1` gave USP30 inh -20, USP10 inh -3, USP8 inh -4, USP17 inh -2 and USP28 inh -7.
`CCOC(=O)c1ccc(OCC2c3cc(OC)c(OC)cc3CCN2C(=O)C(C)Oc2ccccc2)cc1` (stereo unspecified) gave USP30 inh -29, USP10 inh -6, USP8 inh 85*, USP17 inh 32* and USP28 inh 0.
For CCCn1c(NC(=O)Cc2coc3cc(OC)ccc23)nc2ccccc21 the results were USP30 inh -88, USP10 inh -2, USP8 inh 61*, USP17 inh 9 and USP28 inh -21.
Screening C=C(C)CSc1nc2sc3c(c2c(=O)n1CCc1ccccc1)CCN(C)C3 returned USP30 inh -285, USP10 inh -13, USP8 inh -22, USP17 inh -53 and USP28 inh -47.
For O=C(CCC(=O)N1CCOCC1)NC1C2CC3CC(C2)CC1C3 (stereo unspecified) the results were USP30 inh 5, USP10 inh -1, USP8 inh -6, USP17 inh 0 and USP28 inh 2.
`Cc1cccc(S(=O)(=O)Nc2ccc(CCc3nc4ccc(C)cc4[nH]3)cc2)c1` gave USP30 inh 1, USP10 inh 8, USP8 inh 6, USP17 inh -1 and USP28 inh 36*.
Cc1ccc(CNC(=O)C2CCCN(c3cnc4nccnc4c3)C2)cc1 (stereo unspecified) was read as USP30 inh inactive, USP10 inh -5, USP8 inh -180, USP17 inh -138 and USP28 inh -248.
`CC(C)(C)c1ccccc1NC(=O)c1ccc2c(c1)SC1=NS(=O)(=O)CCN12` gave USP30 inh -8, USP10 inh -2, USP8 inh -1, USP17 inh 12 and USP28 inh 31*.
Screening CCOc1ccc2[nH]c3c(=O)n(CCC4=CCCCC4)cnc3c2c1 returned USP30 inh 17, USP10 inh 9, USP8 inh 47* and USP28 inh 15.

Assay outcomes from PubChem.
